The panel holds about 83,000 compounds, 20% with a hit somewhere; the sample as a whole holds those more often.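 Note: values are percent growth. 100 is the growth of untreated cells, values between 100 and 0 indicate rising inhibition; between -100 and 0 indicates cell death.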 Calls of active or inactive are those of the source. The calls were made as follows: active = growth percent below 10; inactive = the rest.
Assays:
Test in all cases: NCI-60 one-dose screen, 48 h (100 = growth as untreated, 0 = no growth, -100 = all killed)
DU-145 prostate = settings: 10 µM unless noted
K-562 leukemia = settings: 10 µM unless noted
MALME-3M melanoma = settings: 10 µM unless noted
MDA-MB-231 breast = settings: 10 µM unless noted
RXF 393 renal = settings: 10 µM unless noted
SF-268 CNS = settings: 10 µM unless noted
SF-295 CNS = settings: 10 µM unless noted
SF-539 CNS = settings: 10 µM unless noted
UACC-257 melanoma = settings: 10 µM
M14 melanoma = settings: 10 µM unless noted
HCT-15 colon = settings: 10 µM unless noted
HT29 colon = settings: 10 µM unless noted
SNB-75 CNS = settings: 10 µM unless noted
SNB-19 CNS = settings: 10 µM unless noted
U251 CNS = settings: 10 µM unless noted
PC-3 prostate = settings: 10 µM unless noted
SK-MEL-5 melanoma = settings: 10 µM unless noted
UACC-62 melanoma = settings: 10 µM unless noted
LOX IMVI melanoma = settings: 10 µM unless noted
SK-MEL-28 melanoma = settings: 10 µM unless noted

Measured: growth

CS(=O)c1nccc(-c2c(-c3ccc(F)c(OCc4ccccc4)c3)nc3sccn23)n1 (stereo not given)
inactive: K-562 leukemia 17.8% | MALME-3M melanoma 91.7% | MDA-MB-231 breast 93.8% | RXF 393 renal 96.6% | SF-268 CNS 105% | SF-295 CNS 101% | SF-539 CNS 94.6% | UACC-257 melanoma 19.8% | M14 melanoma 96.5% | HCT-15 colon 74.8% | HT29 colon 89.5% | SNB-75 CNS 95.4% | SNB-19 CNS 93.3% | U251 CNS 105% | PC-3 prostate 54.1% | SK-MEL-5 melanoma 100% | UACC-62 melanoma 93.6% | LOX IMVI melanoma 81.7% | SK-MEL-28 melanoma 55.5%
active: DU-145 prostate 4.02%

COc1cc2oc(-c3cccc(NC(=O)c4cc(NC(=O)[C@H](C)N)ccc4Cl)c3)cc(=O)c2c(OC)c1OC
inactive: DU-145 prostate 95.2% | K-562 leukemia 78.8% | MALME-3M melanoma 111% | MDA-MB-231 breast 82.4% | RXF 393 renal 84.8% | SF-268 CNS 92.2% | SF-295 CNS 92.3% | SF-539 CNS 91.1% | UACC-257 melanoma 129% | M14 melanoma 115% | HCT-15 colon 79.8% | HT29 colon 115% | SNB-75 CNS 96.1% | SNB-19 CNS 88.8% | U251 CNS 95.3% | PC-3 prostate 81.2% | SK-MEL-5 melanoma 86% | UACC-62 melanoma 89.3% | LOX IMVI melanoma 80.9% | SK-MEL-28 melanoma 106%

CC(=O)Nc1nc2c(s1)C1=CC[C@H]3[C@@H]4CC[C@H](C(C)=O)[C@@]4(C)CC[C@@H]3[C@@]1(C)CC2
active: K-562 leukemia 8.05% | RXF 393 renal -29.3% | SF-295 CNS -16.9%
inactive: DU-145 prostate 85.9% | MALME-3M melanoma 72.6% | MDA-MB-231 breast 57.7% | SF-268 CNS 90.2% | SF-539 CNS 40.2% | UACC-257 melanoma 73.2% | M14 melanoma 87% | HCT-15 colon 26.4% | HT29 colon 27.7% | SNB-75 CNS 47.8% | SNB-19 CNS 69% | U251 CNS 44.4% | PC-3 prostate 43% | SK-MEL-5 melanoma 93.6% | UACC-62 melanoma 73.7% | LOX IMVI melanoma 59.6% | SK-MEL-28 melanoma 49%

CN(C)c1ncc(/C=C2\SC(=S)N(Cc3ccccc3Cl)C2=O)s1
inactive: DU-145 prostate 97.8% | K-562 leukemia 68% | MALME-3M melanoma 109% | MDA-MB-231 breast 83.9% | RXF 393 renal 107% | SF-268 CNS 94.3% | SF-295 CNS 66.4% | SF-539 CNS 74.5% | UACC-257 melanoma 98.5% | M14 melanoma 94.1% | HCT-15 colon 84.6% | HT29 colon 88.8% | SNB-75 CNS 88.1% | SNB-19 CNS 78.6% | U251 CNS 42% | PC-3 prostate 91.1% | SK-MEL-5 melanoma 101% | UACC-62 melanoma 94.6% | LOX IMVI melanoma 69.2% | SK-MEL-28 melanoma 104%

COc1ccc(NC2=C(Cl)C(=O)C(C)=C(C)C2=O)cc1
active: K-562 leukemia 5.78% | MDA-MB-231 breast -15.1%
inactive: DU-145 prostate 106% | MALME-3M melanoma 99.8% | RXF 393 renal 100% | SF-268 CNS 96% | SF-295 CNS 100% | SF-539 CNS 103% | UACC-257 melanoma 85.5% | M14 melanoma 95.5% | HCT-15 colon 94.8% | HT29 colon 106% | SNB-75 CNS 71.7% | SNB-19 CNS 95.2% | U251 CNS 88.6% | PC-3 prostate 74.7% | SK-MEL-5 melanoma 97.7% | UACC-62 melanoma 91% | LOX IMVI melanoma 65.8% | SK-MEL-28 melanoma 103%

O=c1[nH]c(CNc2ccc(NCc3c(-c4ccccc4)no[n+]3[O-])cc2)nc2c1cnn2-c1ccccc1
inactive: DU-145 prostate 74.6% | K-562 leukemia 49.8% | MALME-3M melanoma 80% | MDA-MB-231 breast 72.5% | RXF 393 renal 98.4% | SF-268 CNS 73.5% | SF-295 CNS 71.8% | SF-539 CNS 92.6% | UACC-257 melanoma 60.6% | M14 melanoma 70.7% | HCT-15 colon 71.2% | HT29 colon 92% | SNB-75 CNS 76.1% | SNB-19 CNS 94% | U251 CNS 85.5% | PC-3 prostate 63.3% | SK-MEL-5 melanoma 39% | UACC-62 melanoma 52.5% | LOX IMVI melanoma 63.6% | SK-MEL-28 melanoma 85.3%

COC(=O)Nc1ccc(-c2nc(-c3cccc(O)c3)c(-c3ccnc(Br)c3)[nH]2)cc1
inactive: DU-145 prostate 62.1% | K-562 leukemia 27.9% | MALME-3M melanoma 54.1% | MDA-MB-231 breast 56.6% | SF-268 CNS 72.6% | SF-295 CNS 27.8% | SF-539 CNS 52.6% | UACC-257 melanoma 58.5% | M14 melanoma 48.9% | HCT-15 colon 51% | HT29 colon 73.7% | SNB-19 CNS 56.2% | U251 CNS 47% | PC-3 prostate 23.7% | SK-MEL-5 melanoma 61.2% | UACC-62 melanoma 23.7% | LOX IMVI melanoma 38% | SK-MEL-28 melanoma 58.7%
active: RXF 393 renal -4.89% | SNB-75 CNS 3.12%

C#CCOc1ccc(C(Nc2ccc(Cl)cc2)c2nnnn2C2CCCCC2)cc1 (stereo not given)
inactive: DU-145 prostate 93.8% | K-562 leukemia 82.2% | MALME-3M melanoma 98.8% | MDA-MB-231 breast 76.9% | RXF 393 renal 87% | SF-268 CNS 80.2% | SF-295 CNS 74.5% | SF-539 CNS 98.6% | UACC-257 melanoma 86.2% | M14 melanoma 99.4% | HCT-15 colon 80% | HT29 colon 92% | SNB-75 CNS 87.4% | SNB-19 CNS 89.5% | U251 CNS 86.9% | PC-3 prostate 75.2% | SK-MEL-5 melanoma 92.3% | UACC-62 melanoma 72.4% | LOX IMVI melanoma 81.4% | SK-MEL-28 melanoma 102%

CC1(C)CC[C@]2(C(=O)O)CC[C@]3(C)C(=CCC4[C@@]5(C)C[C@@H](O)[C@@H]6OC(c7cccc([N+](=O)[O-])c7)OC[C@@]6(C)C5CC[C@]43C)C2C1 (stereo not given in full)
inactive: DU-145 prostate 60.1% | K-562 leukemia 44.9% | MALME-3M melanoma 86.7% | MDA-MB-231 breast 82% | RXF 393 renal 85.3% | SF-268 CNS 74.6% | SF-295 CNS 36.8% | SF-539 CNS 83.7% | UACC-257 melanoma 103% | M14 melanoma 72.8% | HCT-15 colon 37.6% | HT29 colon 59% | SNB-75 CNS 84.4% | SNB-19 CNS 61.9% | U251 CNS 41.5% | PC-3 prostate 65% | SK-MEL-5 melanoma 64.5% | UACC-62 melanoma 69.2% | LOX IMVI melanoma 42.7% | SK-MEL-28 melanoma 87.4%

CN1CCN(c2nc(-c3cnc4ccccc4n3)cc3ccccc23)CC1
inactive: DU-145 prostate 77.1% | MALME-3M melanoma 69% | MDA-MB-231 breast 71.4% | RXF 393 renal 23.9% | SF-268 CNS 71.1% | SF-295 CNS 89.9% | SF-539 CNS 80.1% | UACC-257 melanoma 91% | HT29 colon 21.3% | SNB-75 CNS 72.7% | SNB-19 CNS 81.1% | U251 CNS 68% | PC-3 prostate 70.8% | SK-MEL-5 melanoma 66.4% | LOX IMVI melanoma 20% | SK-MEL-28 melanoma 30.9%
active: K-562 leukemia -52.1% | M14 melanoma -80% | HCT-15 colon 7.27% | UACC-62 melanoma -7.14%

CCC(=O)Nc1ccc(-c2nc(-c3cccc(O)c3)c(-c3ccnc(Br)c3)[nH]2)cc1
active: RXF 393 renal -4.84% | SNB-75 CNS 8.26%
inactive: DU-145 prostate 56% | K-562 leukemia 32.8% | MALME-3M melanoma 59.8% | MDA-MB-231 breast 71.8% | SF-268 CNS 82.1% | SF-295 CNS 45.8% | SF-539 CNS 57.1% | UACC-257 melanoma 64.1% | M14 melanoma 66.7% | HCT-15 colon 78.6% | HT29 colon 51.7% | SNB-19 CNS 58% | U251 CNS 47.8% | PC-3 prostate 60.5% | SK-MEL-5 melanoma 77% | UACC-62 melanoma 34.6% | LOX IMVI melanoma 59.3% | SK-MEL-28 melanoma 59.1%

O=C(C[n+]1ccnc2ccccc21)c1ccc(O)c(O)c1
active: LOX IMVI melanoma 8.68%
inactive: DU-145 prostate 47.3% | K-562 leukemia 16.6% | MALME-3M melanoma 54.7% | MDA-MB-231 breast 55.3% | RXF 393 renal 17% | SF-268 CNS 85.7% | SF-295 CNS 87.5% | SF-539 CNS 53.1% | UACC-257 melanoma 57.8% | M14 melanoma 61.3% | HCT-15 colon 12.8% | HT29 colon 18.3% | SNB-75 CNS 98.2% | SNB-19 CNS 80.8% | U251 CNS 63.8% | PC-3 prostate 44.7% | SK-MEL-5 melanoma 81.6% | UACC-62 melanoma 54.6% | SK-MEL-28 melanoma 63.3%

COc1cc(O)c2c(c1)/C=C/C[C@H](O)[C@H](O)C(=O)/C=C\C[C@H](C)OC2=O
active: DU-145 prostate -2.78% | K-562 leukemia 9.06% | MALME-3M melanoma -20.3% | MDA-MB-231 breast -7.72% | RXF 393 renal -56.9% | SF-539 CNS -24.8% | UACC-257 melanoma -19.7% | M14 melanoma -22.7% | HCT-15 colon -47.5% | HT29 colon 1.76% | SNB-75 CNS -2.99% | SK-MEL-5 melanoma -57.9% | UACC-62 melanoma -16.3% | LOX IMVI melanoma -42.7% | SK-MEL-28 melanoma -3.57%
inactive: SF-268 CNS 34.9% | SF-295 CNS 60.2% | SNB-19 CNS 52.3% | U251 CNS 34.6% | PC-3 prostate 42.6%

Nc1n[nH]c2cccc(C#Cc3cccc(NC(=O)c4cccc(OC(F)(F)F)c4)c3)c12
inactive: DU-145 prostate 71.4% | MDA-MB-231 breast 17.7% | RXF 393 renal 24.2% | SF-268 CNS 50.9% | SF-295 CNS 73.8% | UACC-257 melanoma 63.1% | M14 melanoma 31% | HCT-15 colon 41.3% | HT29 colon 36.1% | SNB-75 CNS 47.7% | SNB-19 CNS 81.3% | U251 CNS 59.3% | PC-3 prostate 68.3% | SK-MEL-5 melanoma 80.9% | UACC-62 melanoma 30.1% | LOX IMVI melanoma 16.9% | SK-MEL-28 melanoma 30.3%
active: K-562 leukemia 7.22% | MALME-3M melanoma 2.17% | SF-539 CNS 6.63%

Nc1nc(-c2cccc([N+](=O)[O-])c2)c(N=Nc2cccc(Cl)c2)s1
active: RXF 393 renal -11.4%
inactive: DU-145 prostate 63.6% | K-562 leukemia 30.1% | MALME-3M melanoma 93.1% | MDA-MB-231 breast 47.3% | SF-268 CNS 41.4% | SF-295 CNS 53% | SF-539 CNS 55.2% | UACC-257 melanoma 77.6% | M14 melanoma 37% | HCT-15 colon 16.3% | HT29 colon 40.7% | SNB-75 CNS 40.3% | SNB-19 CNS 73.9% | U251 CNS 44.3% | PC-3 prostate 37.6% | SK-MEL-5 melanoma 39.9% | UACC-62 melanoma 32.9% | LOX IMVI melanoma 24.5% | SK-MEL-28 melanoma 75.6%

Reference: PubChem BioAssay (NCI)
